Screening results from PubChem BioAssay.
Shown are actives, neighbours in structure and some others; about 19% of the full set was active somewhere.
HT1080 IDH1KD tx: HT-1080 IDH1 knockdown cell toxicity (counter line); HT-1080 IDH1 knockdown viability, ATP luminescence, 48 h; Potency, µM (series often up to 46.1 µM), hits mostly cytotoxic; 360,000 compounds, 2% hits; AID 686971
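Knockdown cells (IDH1KD HT-1080) received compounds 2 h after plating at 750 cells/well and were kept 48 h at 37 °C in 5% FBS RPMI. A CellTiter-Glo luminescence read gave % activity for curve fitting.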
uPA surface inh: inhibitors of cell surface uPA generation | cell surface uPA generation assay, qHTS | Potency, µM (doses to about 38.3 µM), usual class: inhibitors | 330,000 compounds, 0.31% hits | AID 540303; active means well fitted inhibition curve with a large enough effect; inconclusive means small, poorly fitted or top-dose-only effect; inactive means no such curve, though single readings can be large or run the other way; tested in mouse RAW 264.7 cells; further: nearly all actives have a fitted effect of over 55% in size
DT40 TDP1 no CPT: qHTS for Inhibitors of human tyrosyl-DNA phosphodiesterase 1 (TDP1): qHTS in cells in absence of CPT | DT40 Tdp1-/- hTDP1 cells, no CPT, ATP luminescence, 48 h | 420,000 compounds, 15% hits | Potency, µM (doses to about 46.2 µM), actives largely listed as inhibitors; further: nearly all actives have a fitted effect of over 55% in size
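Chicken DT40 Tdp1-/- cells complemented with human TDP1, screened without camptothecin (DMSO vehicle only), 400 cells/well. Compounds pin-transferred, cells incubated at 37 °C for at least 48 hr. Growth read as ATP-dependent luminescence (CellTiter-Glo, 30 min at RT).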
TDP1 cell CPT: DT40-hTDP1 cell growth loss with CPT. chicken DT40 Tdp1-/-;hTDP1 cells + 20 nM CPT, ATP luminescence, 48 h. Potency, µM (doses to about 46.2 µM), usual class: inhibitors. 420,000 compounds, 12% hits. AID 686979; further: nearly all actives have a fitted effect of over 55% in size
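Chicken DT40 Tdp1-/- cells complemented with human TDP1, 400 cells/well, exposed to compounds plus 20 nM camptothecin for at least 48 h at 37 C; viability read as ATP content by CellTiter-Glo luminescence.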
HT1080NT lethal: kills 2HG-producing HT-1080-NT fibrosarcoma cells. HT-1080-NT fibrosarcoma viability, CellTiter-Glo ATP luminescence, 48 h. Potency, µM (series often up to 46.1 µM), usual class: cytotoxic. 360,000 compounds, 1.6% hits;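 further: NT is the 2HG producing partner of a matched IDH1 knockdown line; nearly all actives have a fitted effect of over 55% in size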
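Compounds were tested in concentration-response format on HT-1080-NT cells for 48 hours at 37 degrees C. Cell viability came from CellTiter-Glo luminescence; curves were classified by r2, response magnitude and activity.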
IL-1B inflam inh: blocks inflammasome-driven IL-1 beta release; 360,000 compounds, 4.7% hits; THP-1 LPS/ATP IL-1B secretion, AlphaLISA, 16 h; active compounds read low; AID 743279; activity change, % at 57.5 µM; in the data active means activity change below about -50%; inconclusive means mostly about -30% to -49%
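Secreted IL-1B measured by AlphaLISA bead assay after 16 h compound exposure of THP-1 cells; compounds (final up to 57.5 uM) added 1 h before LPS (250 ng/mL) and ATP (1.25 mM) stimulation; lower signal means less secretion.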
Numbers stand for hits; i = inactive; ? = inconclusive; nt = not tested or not shown; [ ] = another dose, or the depositor's remark. Unless noted, the call rests on the fitted dose curve; in most records, active means well fitted curve in the direction sought with a large enough effect; inconclusive means small, poorly fitted or top-dose-only effect, or another doubt; inactive means no such curve, though single readings can be large; an effect the other way counts as inactive or inconclusive.

SMILES	HT1080 IDH1KD tx	uPA surface inh	DT40 TDP1 no CPT	TDP1 cell CPT	HT1080NT lethal	IL-1B inflam inh
Cc1ccc(Nc2nc(-c3sc(NC(=O)c4ccco4)nc3C)cs2)cc1	i	i	13µM	?	i	i
CCn1cc(C(=O)NCC(OC)OC)c(=O)c2cc(S(=O)(=O)N3CCC(C)CC3)ccc21	i	i	10µM	?	i	i
CCOC(=O)[C@]12CCCC=C1N(Cc1cccc3ccccc13)C(=O)[C@H](CC(=O)NCCCOC)C2	i	nt	?	?	i	i
CC1(C(=O)NCc2cccc(Cl)c2)Cc2c(-c3ccc4c(c3)OCO4)ccnc2O1 (centres undefined)	?	nt	16.4µM	25.9µM	?	i
Cc1ccnc(N2CCC(C(=O)Nc3ccc4c(c3)OCO4)CC2)n1	i	i	i	i	i	i
CCOC(=O)c1c(NC(=O)COC(=O)c2ccccn2)sc(C)c1C	i	i	i	i	i[9.24 µM]	i
COc1ccc(CCNC(=O)CCCCn2c(=O)c3ccccc3n(Cc3ccc(F)cc3Cl)c2=O)cc1OC	nt	nt	6.51µM	20.6µM	nt	nt
CCN(CC)CCn1c2c(c(SCC(=O)NCc3ccccc3)nc1=O)CCC2	i	i	i	i	i	i
COc1cc(-c2nc3cnccn3c2Nc2ccccc2)ccc1O	i	i	18µM	23µM	i	i
COc1ccc(C[C@H]2CN3C(=NC[C@@H]3C(C)C)N2C[C@H](C)NC(=O)c2ccc(C)c(Br)c2)cc1	i	i	18µM	29µM	i	-57
COc1ccc(NC(=O)C2(C)CCN2CCOc2ccccc2)cc1OC (centres undefined)	i	nt	?	?	i	i
COc1ccc(C2=CC(=O)CC(c3ccc(OC)cc3)C2)cc1 (centres undefined)	i	i	?	i	i	i
CC(C)(C)C(=O)NNC(=O)c1cnccn1	i	i	i	i	i	i
Cc1ccc(C)c(N(CC(=O)NC2CCCC2)C(=O)c2cc3cc4cccc(C)c4nc3s2)c1	i	i	?	?	i	i
CCn1c(=O)cc(SCC(=O)NCc2ccccc2OC)c2ccccc21	nt	nt	23µM	?	nt	nt
Cc1ccc(-c2c[n+](Cc3ccc(Cl)c(Cl)c3)c3n2CCC3)cc1	?	i	0.52µM	0.58µM	?	-79
Cn1c(=N)n(CC(=O)c2ccc(Cl)c(Cl)c2)c2ccccc21	i	i	16µM	13µM	i	?
C[C@H]1CN=C(Nc2ccccc2)N1CCC1CCCCC1	i	i	?	18.4µM	i	i
CCCCC[C@H](C)N1C[C@H](COCc2ccccc2)Oc2cc(N3CC[C@@H](N(C)C)C3)ccc2S1(=O)=O	16µM	nt	?	?	21µM	-64
Cc1cnc(CNc2ncncc2-c2cccc(NS(C)(=O)=O)c2)cn1	nt	nt	i	i	nt	nt
CN(C)CCOCCOc1ccccc1-c1ccccc1	i	nt	?	?	i	i
O=C(CN1C(=O)C(=O)N(Cc2ccccc2)C1=O)Nc1ccc(F)c(Cl)c1	i	i	i	i	i	i
COc1ccccc1CNC(=O)CCS(=O)(=O)c1ccc(Cl)cc1	i	i	i	i	i	i
O=C(Cn1c(=O)cnc2ccccc21)NC1CCC(O)CC1 (centres undefined)	i	i	i	i	i	i
O=C(NC1CC1)c1ccc(CSCc2cccc(F)c2)o1	i	i	?	?	i	i
SMILES	HT1080 IDH1KD tx	uPA surface inh	DT40 TDP1 no CPT	TDP1 cell CPT	HT1080NT lethal	IL-1B inflam inh
CN(C)c1ccc(C2C=Cc3ccccc32)c2ccccc12 (centres undefined)	nt	nt	?	i	nt	nt
CC(=O)Nc1cccc(-c2ccnc3c2CC(C(=O)Nc2ccccc2)O3)c1 (centres undefined)	i	nt	?	?	i	?
COC(=O)C[C@H]1C[C@H]2c3cc(NC(=O)NC4CCCC4)ccc3O[C@H]2[C@@H](CO)O1	i	nt	i	i	i	i
Cc1ccc(N/N=C/c2c(O)cc(C)oc2=O)cc1	?	i	?	?	?	i
CCOC(=O)C1CCN(C(=O)Nc2cc(Cl)cc(Cl)c2)CC1	i	i	?	18.4µM	i	i
CCCCCOC(=O)C1=C(C)NC(=O)NC1c1ccc2c(c1)OCO2 (centres undefined)	i	i	i	i	i	-54
COc1cc(-c2cc3nc(NCc4ccco4)ccn3n2)cc(OC)c1OC	?	nt	12µM	21µM	?	i
CCOC(=O)c1cccc(NC(=O)c2cc3c(=O)n(C)c4ccccc4c3n2C)c1	nt	nt	21µM	?	nt	nt
Cc1cc(CN(C)C(=O)c2cc(COc3ccc(F)cc3Cl)on2)n[nH]1	i	nt	?	i	i	i
CCOC(=O)CSc1nc2c(sc3ccccc32)c(=O)n1CCc1ccccc1	nt	nt	?	i	nt	nt
COc1ccc(C(=O)/C=C/c2ccc(N3CCCCC3)c([N+](=O)[O-])c2)cc1	i	i	?	?	i	-101.2
O=C1N=C(N2CCOCC2)SC1=Cc1ccco1	i	i	i	i	i	i
COc1ccc(Cl)cc1NC(=O)c1ncn(-c2ccccc2)n1	nt	nt	?	i	nt	nt
Cc1cccc(-n2ncc3c2CCCC3NC(=O)Cn2cccn2)c1C (centres undefined)	i	i	i	?	i	i
COc1cc(/C=C/C=C2/CC/C(=C/C=C/c3ccc(O)c(OC)c3)C2=O)ccc1O	i	i	2.6µM	2.3µM	i	-92
CCOc1ccc(CNS(=O)(=O)c2ccc(-c3cc(C(F)(F)F)on3)s2)cc1	nt	nt	i	?	nt	nt
COc1ccc(C2C(=O)N(C3CCC(C)CC3)CC(=O)N2CCC2=CCCCC2)cc1OC (centres undefined)	nt	nt	23.1µM	23.1µM	nt	nt
COC(=O)C1CCN(Cc2ccc3c(c2)CN(C(=O)c2ccnn2C)CCO3)CC1	nt	nt	i	i[9.04 µM]	nt	nt
COc1ccc(S(=O)(=O)Nc2ccc(C)cc2)cc1N(C)S(=O)(=O)c1ccc(Cl)cc1	i	i	18µM	23µM	?	-60
CCS(=O)(=O)N1CC(=O)N(c2ccc(C)c(C)c2)C(C)(C(=O)NC2CCCCCC2)C1 (centres undefined)	nt	nt	i	?	nt	nt
Cc1ccc(C(=O)OCC(=O)NCc2ccc(Cl)cc2)s1	i	nt	?	i	i	i
C/C(=N\Nc1ccccc1)c1c(O)cc(C)oc1=O	12µM	i	i	i	?	i
N[C@@H](Cc1ccc(O)c(O)c1)C(=O)O	i	i	i	i	i	-107
COc1ccc(C(CNC(=O)c2ccc(C)c(S(=O)(=O)N3CCCCC3)c2)N(C)C)cc1OC (centres undefined)	i	i	i	i	i	i
CCCOc1ccc(C(F)(F)F)cc1NS(=O)(=O)c1ccc(Cl)nc1	?	i	?	14.6µM	?	-64.9
O=C(Cc1ccc(Cl)cc1)NCCc1c[nH]c2ccccc12	i	i	?	18µM	i	i
COc1cc(NC(=O)c2cc(S(=O)(=O)N3CCCCC3)ccc2N2CCOCC2)cc(OC)c1	i	i	21µM	21µM	i	i
COc1ccc(NS(=O)(=O)c2ccc(NC(=O)Cc3cccs3)cc2)cc1	i	i	15µM	?	i	i
